High-throughput results (PubChem BioAssay)
USP17 inh = human USP17-like deubiquitinase inhibition. purified USP17, Ub-rhodamine cleavage fluorescence, 3 h. inhibition, % at 50 µM. actives 6.5% (n = 47,000)
USP28 block = inhibitors of human USP28 deubiquitinase. purified USP28, Ub-rhodamine cleavage fluorescence, 30 min. inhibition, % at 25 µM. actives 3% (n = 47,000). AID 1645857
USP8 inh = human USP8 deubiquitinase inhibition; P40818; purified USP8, Ub-rhodamine cleavage fluorescence, 30 min; inhibition, % at 20 µM; actives 4.2% (n = 47,000); AID 1645853
OTUD3 inh = inhibitors of human OTUD3 deubiquitinase. Q5T2D3. purified OTUD3, Ub-rhodamine fluorescence, 2 h. inhibition, % at 25 µM. actives 0.7% (n = 47,000)
Target sequence (Q5T2D3 whole entry, looked up): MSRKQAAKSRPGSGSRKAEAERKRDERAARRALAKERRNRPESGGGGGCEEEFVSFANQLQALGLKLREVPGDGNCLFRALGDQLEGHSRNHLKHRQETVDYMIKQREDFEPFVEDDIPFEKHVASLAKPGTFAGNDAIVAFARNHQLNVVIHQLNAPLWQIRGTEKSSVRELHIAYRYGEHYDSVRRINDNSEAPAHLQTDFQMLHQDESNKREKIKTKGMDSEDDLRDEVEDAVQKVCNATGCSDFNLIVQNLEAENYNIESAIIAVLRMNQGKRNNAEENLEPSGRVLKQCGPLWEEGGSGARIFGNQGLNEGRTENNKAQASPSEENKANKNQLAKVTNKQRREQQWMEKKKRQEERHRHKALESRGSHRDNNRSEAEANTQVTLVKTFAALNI
USP30 block = human USP30 deubiquitinase inhibition; Q70CQ3; purified USP30, Ub-rhodamine cleavage fluorescence; inhibition, % at 25 µM; actives 5.3% (n = 47,000)
An asterisk follows results filed as active; / = not tested or not shown. Hits are enriched below; roughly 13% of the tested compounds scored in any of these assays. Rule as the data show it: active = inhibition above about 30%; inactive = the rest.

SMILES | USP17 inh | USP28 block | USP8 inh | OTUD3 inh | USP30 block
COc1ccc(N2CCN(C(=O)c3csc4c3CCC(C(C)(C)C)C4)CC2)cc1 (configuration not stated) | 22 | 3 | 70* | 0 | -16
Cc1ccc(NC(=O)c2ccc(N3C(=O)C(C)CS3(=O)=O)cc2Cl)cc1C (configuration not stated) | -2 | 39* | -2 | 0 | -1
COc1ccc(C2CC(=O)c3cnc(NCC4CCCO4)nc3C2)cc1OC (configuration not stated) | 16 | 14 | 23 | 15 | 30*
CC(=O)Nc1ccc(S(=O)(=O)N2CCC(CN3CCCCC3)CC2)cc1 | -14 | -2 | 3 | -6 | 16
Cc1ccc(CN2CC[C@@H]3[C@@H](CO[C@@H]3CNS(C)(=O)=O)C2)o1 | -18 | -10 | -63 | -5 | -16
Cc1ccc2nc(NC(=O)c3ccccc3Cl)[nH]c(=O)c2c1 | 46* | -6 | -1 | -1 | -13
O=C(COC(=O)c1n[nH]c2ccccc12)Nc1ccc2c(c1)CCC2 | -4 | -1 | 30* | -2 | 13
COc1cccc(CNCc2nc(NCc3cccc(OC)c3)c3c(C)c(C)sc3n2)c1 | 16 | 37* | -35 | 15 | 42*
Cc1ccccc1C(=O)Nc1c(-c2ccccn2)c(=O)c2ccccc2n1C | -3 | -4 | -6 | -9 | -39
O=C(CSc1ccc2nnc(-c3ccncc3)n2n1)Nc1cccc(C(F)(F)F)c1 | 47* | -1 | 90* | -4 | -11
COc1ccc2oc(C(=O)NC(C)c3ccccn3)c(C)c2c1 (configuration not stated) | / | -5 | -1 | -6 | -9
COc1cc2c(c(OCC(=O)Nc3ccc4c(c3)OCCO4)c1)C(=O)O[C@@H](C)CCCC(=O)CCCCC2 | 22 | 18 | 68* | 27 | 51*
Cc1ccccc1[C@H]1C[C@@H](O)[C@@H](O)[C@@H]1NC(=O)c1cccc(C#N)c1 | 20 | 9 | -20 | 9 | 47*
Cc1ccc(-c2cn(CC(=O)NCc3cccc(F)c3)c(=O)o2)cc1 | 77* | 28 | -19 | 0 | 56*
O=C(Nc1ccc(F)cc1F)c1cc(-c2ccccn2)n[nH]1 | 9 | -7 | 52* | -3 | 17
COc1ccc(CC(=O)NC2CC3(CCOCC3)Oc3ccccc32)cc1OC (configuration not stated) | 2 | 2 | -2 | 2 | 25
O=C(c1cn(-c2ccc(F)cc2)nn1)N1CCCCC1 | 4 | 7 | 17 | 4 | 20
COc1ccc(OC)c(CN2CCCC(C(=O)N3CCC(Cc4ccccc4)CC3)C2)c1 (configuration not stated) | -6 | -6 | -11 | -1 | -31
Cc1cn2nnc(C(=O)Nc3ccc(OC(F)(F)F)cc3)c2c(=O)[nH]1 | 51* | 26 | 54* | 15 | 54*
COc1ccc(Cn2cccc2-c2nc(C)no2)cc1 | 10 | 14 | 1 | 16 | 17
Cc1nnc(Sc2cc(C(=O)NCCN3CCCC3)c3ccccc3n2)s1 | 52* | -9 | 1 | -7 | -12
O=C(NCC1CCCO1)c1cc2c(cn1)[nH]c1ccccc12 (configuration not stated) | -38 | 34* | -131 | -9 | -59
O=C(Nc1cc(=O)[nH]c2nc(COc3ccccc3)nn12)c1ccc(Cl)cc1 | / | -39 | 35* | -25 | -137
CC(NC(=O)c1ccccc1)c1nc2ccccc2n1CC(=O)NC1CCCCC1 (configuration not stated) | 39* | 8 | 65* | 9 | 39*
O=C(c1csc(-c2ccc(N3CCCC3)nc2)n1)N1CCCC1 | -12 | -10 | 0 | -5 | -21
SMILES | USP17 inh | USP28 block | USP8 inh | OTUD3 inh | USP30 block
Cc1ccc(C(=O)N2CCCC3(CCCN3C)C2)cc1 (configuration not stated) | -6 | -8 | -29 | 3 | -4
Cc1ccccc1-n1ncc(C(=O)Nc2cccc(C#N)c2)c1C1CC1 | 0 | 42* | -24 | 5 | 0
CCC(C(=O)Nc1c2c(nn1-c1ccc(Cl)cc1)CS(=O)(=O)C2)c1ccccc1 (configuration not stated) | 38* | 0 | 6 | 0 | 12
c1ccc(OCc2nc(-c3ccn4cnnc4c3)no2)cc1 | -1 | 24 | -2 | -10 | -40
Cc1ccccc1NC(=O)Cn1c(=O)c2c(ncn2C2CCCC2)n(Cc2ccccc2)c1=O | 11 | 5 | 39* | 12 | -6
Cc1ccc(NC(=O)c2ccn(COc3ccccc3Cl)n2)nc1 | 33* | 19 | 21 | 7 | 48*
CNc1nc2c(c(=O)n1-c1ccccc1)CCN(C(=O)NC1CCCC1)C2 | 4 | -1 | 4 | -3 | -16
Cc1cnc(NC(=O)c2cc3c(C)nn(Cc4ccccc4Cl)c3s2)s1 | -5 | -3 | 56* | -49 | -55
Cc1ccc2c(c1)OCC(=O)N2Cc1nc(-c2cccc(F)c2)no1 | 13 | 26 | 18 | 27 | 35*
O=C(Cn1ncc2ccccc21)Nc1ccc(Br)cn1 | 5 | 39* | 2 | 14 | -21
COc1ccc(S(=O)(=O)c2c(C)c(C)n(C(C)C)c2NC(=O)c2ccccc2F)cc1 | 31* | 0 | -32 | -10 | -13
O=C(CSc1ccc2nnc(CCNS(=O)(=O)c3ccccc3)n2n1)N1CCCc2ccccc21 | -1 | -1 | -13 | -7 | 4
NCCC(=O)N1CCC2(CC1)OC(=O)N(Cc1ccccc1)c1ccccc12 | -11 | 13 | -89 | -8 | -4
Cc1ccc(Cn2nnc3c(=O)n(Cc4nc(-c5ccc(C)cc5)no4)cnc32)cc1 | 34* | -3 | -1 | 2 | 15
Cn1c(=O)n(Cc2ccccc2F)c2cccnc21 | -5 | 8 | 8 | -3 | 3
NC(=O)c1ccc(NS(=O)(=O)c2ccc(-n3cccn3)cc2)cc1 | 4 | -8 | 7 | 1 | 0
c1ccc(-c2cc(NC3CC3)n3nc(-c4cccnc4)nc3n2)cc1 | -2 | -21 | -7 | 0 | -7
CC1(C)Oc2ccc(C(=O)N3CCC([C@@H]4NC(=O)N[C@H]5OCCC[C@H]54)CC3)cc2NC1=O | -1 | 8 | 1 | 6 | 32*
COc1ccc(NC(=O)C2(N(C(=O)c3ccc(-n4cnnn4)cc3)c3ccc(OC)cc3)CCCCC2)cc1 | 13 | 7 | 18 | 11 | 28
CCc1ccccc1NC(=O)c1cc(-c2ccccc2)c(N2CCOCC2)s1 | -8 | -10 | -10 | -1 | -11
Cc1nc2ccn(Cc3cccs3)c(=O)c2cc1C(=O)NCC1CCCO1 (configuration not stated) | 3 | 13 | 15 | 19 | 8
O=C(Cn1cnc(-c2ccccc2)cc1=O)Nc1ccc(Oc2ccccc2)cc1 | 15 | 7 | 46* | 14 | 22
N#Cc1cccc(CN2C[C@@H]3OCC(=O)N(c4ccccc4)[C@@H]3C2)c1 | -27 | 4 | -9 | -7 | -22
Cc1ccc(NC(=O)c2ncn3c2CN(C)S(=O)(=O)c2ccccc2-3)cn1 | -30 | -18 | -83 | -12 | -47
CCOC(=O)C1C(=O)NC(c2ccccc2)=NC1c1c(F)cccc1Cl (configuration not stated) | 0 | 12 | 4 | -1 | 13
Cc1ccc(-c2cc(C#N)c(=O)n(Cc3ccc(F)cc3)c2)cc1 | 41* | -8 | 0 | -1 | 0
COc1ccc2[nH]c3c(=O)n(CCCN4CCN(C)CC4)cnc3c2c1 | 12 | 6 | 18 | 8 | 11
